Data reported in a collection of fitness landscapes (doi:10.1016/j.celrep.2020.107928).
The full ranking holds about 81,000 sequences; the median of “one-hybrid fitness for binding parS DNA” is about -0.17, and the highest 2% start at about 0.51. The entries come from a sample that favours the highest values as a whole.

B1: Caulobacter ParB omega fusion; a variant is named by its letters at X, in order, B8GW30 (parent)
chain: MESVVVGEPGMSEGRRGLGRGLSALLGEVDAAPAQAPGEQLGGSREAPIEILQRNPDQPRRTFREEDLEDLSNSIREKGVLQPILVRPSPDTAGEYQIVAGERAWRAAQRAGLKTVPIMVRELDDLAVLEIGIIENVQRADLNVLEEALSYKVLMEKFERTQENIAQTIGKSXSHVANXMRLLXLPDEVQSYLVSGELTAXHARAIAAAADPVALAKQIIEGGLSVRETEALARKAPNLSAGKSKGGRPPRVKDTDTQALESDLSSVLGLDVSIDHRGSTGTLTITYATLEQLDDLCNRLTRGI

Variants of: B1
Experiment: one-hybrid fitness for binding parS DNA (scaled: cognate 1, non-cognate 0); higher = stronger binding
Details: with parS DNA site
How it was run: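 Selection: bacterial one-hybrid in E. coli USO, HIS3 reporter with the site 19 bp from the promoter, 48 hours at 37°C on M9-minus-histidine plus 0.1 mM IPTG and 5 mM 3-AT. Libraries were Caulobacter ParB with four randomised specificity codons, sequenced on Illumina before and after selection. Fitness is the rescaled log change in variant-to-wild-type read ratio, anchored to the cognate and non-cognate sites.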

one-hybrid fitness for binding parS DNA, 1.04:
RMLS

one-hybrid fitness for binding parS DNA, ≤ 0.2:
ASNF
STMD
THAI
HFAT
VNIM
GRPC
ANQN
HYCT
RKHR
RKRP
RKHF
RKCQ
RKRD
QYTT
HLKG
TWTY
QNAG
GTTH
SETA
TDDG
QFHD
RMND
RMGK
RMRQ
RMDL
GTPS
EHHI
KHQH
PMNI
RECV
NATT
LRNV
MRHY
KGRF
YADG
YTRC
QWHV
RMYD
RMQP
RMYP
VHYL
ADVS
GAPV
SQVL
AMKY
GIMG
SACQ
RWLW
RMFP
RMFD
PWEY
LATA
RLDI
ENYW
AEQK
RYAP
RYFP
RYAH
PWFC
RMRP
RMDP
RMDD
FDLP
LARN
YKTN
PMMG

one-hybrid fitness for binding parS DNA, 0.923:
RMYT

one-hybrid fitness for binding parS DNA, 0.286:
RKCM

one-hybrid fitness for binding parS DNA, 0.425:
RYFN

one-hybrid fitness for binding parS DNA, 0.921:
RMQT

one-hybrid fitness for binding parS DNA, 0.868:
RMRS

one-hybrid fitness for binding parS DNA, 0.237:
RMNF

one-hybrid fitness for binding parS DNA, 0.529:
RMNY

one-hybrid fitness for binding parS DNA, 0.282:
RMAH

one-hybrid fitness for binding parS DNA, 0.904:
RMNT

one-hybrid fitness for binding parS DNA, 0.275:
RMLH

one-hybrid fitness for binding parS DNA, 0.37:
RMSM

one-hybrid fitness for binding parS DNA, 0.917:
RYAS

one-hybrid fitness for binding parS DNA, 0.439:
RMLN

one-hybrid fitness for binding parS DNA, 0.223:
RMDF

one-hybrid fitness for binding parS DNA, 0.991:
RMAS

one-hybrid fitness for binding parS DNA, 0.258:
RMSF

one-hybrid fitness for binding parS DNA, 0.405:
RMDY

one-hybrid fitness for binding parS DNA, 0.379:
RMRM

one-hybrid fitness for binding parS DNA, 0.269:
RMGF

one-hybrid fitness for binding parS DNA, 0.318:
RMQD

one-hybrid fitness for binding parS DNA, 1.02:
RYFS
RMDS

one-hybrid fitness for binding parS DNA, 1.07:
RMFS

one-hybrid fitness for binding parS DNA, 0.925:
RKHG

one-hybrid fitness for binding parS DNA, 0.418:
RMRN

one-hybrid fitness for binding parS DNA, 0.971:
RKCG

one-hybrid fitness for binding parS DNA, 0.937:
RMGT

one-hybrid fitness for binding parS DNA, 0.46:
RMAN

one-hybrid fitness for binding parS DNA, 0.812:
RMRT

one-hybrid fitness for binding parS DNA, 0.945:
RMST

one-hybrid fitness for binding parS DNA, 0.851:
RKRG

one-hybrid fitness for binding parS DNA, 0.794:
RMDT
